# In the supplement of paper PMC13380429:
# Unmarked numbers belong to inactive results.
# Test system: Vero E6 infected with SARS-CoV-2
# Assay: inhibition of SARS-CoV-2 cytopathic effect; higher = more antiviral protection, active = above 15
# Conditions: 48 h
Structure (SMILES),inhibition of SARS-CoV-2 cytopathic effect (1 nM) [%],inhibition of SARS-CoV-2 cytopathic effect (8.33 nM) [%],inhibition of SARS-CoV-2 cytopathic effect (100 nM) [%],inhibition of SARS-CoV-2 cytopathic effect (833.33 nM) [%],inhibition of SARS-CoV-2 cytopathic effect (10000 nM)
NC(=O)CN1CC(c2ccccc2)CC1=O (stereo not given) [phenylpiracetam],1.63,-10.6,2.27,1.14,-0.44%
O=C1CNC(=O)CN1 [piperazinedione],-1.5,-0.79,-1.97,-2.42,-2.4%
c1ccc(N2CCN(CCCOc3ccc4c(c3)OCO4)CC2)cc1,-0.84,-2.11,-4.95,-3.5,-4.64%
CC(C)=CCc1c(O)cc(O)c2c(=O)c(O)c(-c3ccc(C(F)(F)F)cc3)oc12,2.04,1.52,3.93,2.83,2.95%
CCCOCCn1c(=O)c(N2CCN(CCO)CC2)nc2cnc(-c3ccc(OC)nc3)cc21,0.37,0.25,-0.91,-1.66,-1.9%
Cc1cc(CN2CCN(c3c(Br)cnc4nc(-c5ccc(N6CCN(C)CC6)cc5)[nH]c34)CC2)no1,-1.63,-1.4,-0.54,-5,-6.41%
Cc1ncc(C[n+]2csc(CCO)c2C)c(N)n1 [thiamine],-3.81,-0.57,-1.61,-1.44,0.13%
COC(=O)C1=C(C)NC(C)=C(C(=O)NCCCN2CCC(c3ccccc3)(c3ccccc3)CC2)C1c1ccc([N+](=O)[O-])cc1 (stereo not given),1.77,1.95,0.45,0.78,48.8% (active)
CC(=O)OC[C@H]1O[C@@H](n2ccc(=O)[nH]c2=O)[C@H](OC(C)=O)[C@@H]1OC(C)=O [uridine-triacetate],-1.68,0.37,0.84,-3.59,-0.59%
CC(=O)Nc1c(I)c(C(=O)O)c(I)c(N(C)C(C)=O)c1I [metrizoic-acid],-1.11,0.34,0.21,2.48,1.65%
C=C1CC/C=C(\C)CC[C@@H]2[C@@H]1CC2(C)C [g-caryophyllene],1.74,2.63,-0.6,1.24,1.88%
CCOP(=S)(OCC)Oc1nc(Cl)c(Cl)cc1Cl [chlorpyrifos],0.53,2.45,-0.67,0.54,-4.79%
CN1CCC(=C2c3ccccc3CCn3c(C=O)cnc32)CC1 [alcaftadine],-1.5,0.26,-2.72,0.36,-2.28%
O=C1c2cccc(O)c2C(=O)c2c(O)cccc21 [dantron],-2.75,-3.39,-1.6,-0.79,0.11%
O=NO [sodium-nitrite],1.28,-0.03,3.46,3.43,0.91%
COc1cc2c(=O)c(-c3ccc(O)cc3)coc2cc1O [glycitein],1.2,-0.34,-0.96,-2.13,-1.58%
Nc1c(-c2cccc(C(F)(F)F)c2)nsc1C(=O)O [amflutizole],-1.13,0.29,-1.28,0.87,1.39%
NC(=O)NC(=O)Cc1ccccc1 [phenacemide],-1.41,0.22,-0.3,0.89,0.35%
CC(=O)N[C@H]1[C@@H](O)[C@H](O)[C@@H](CO)O[C@@H]1O [N-acetylmannosamine],0.48,-0.18,-0.61,-1.2,1.32%
O=[N+]([O-])C(Br)(CO)CO [bronopol],-0.93,-3.53,0.32,0.51,-1.05%
CCN(CC)CCOCCOC(=O)C1(c2ccccc2)CCCC1 [carbetapentane],-0.34,0.73,1.1,1.39,0.95%
